Active and inactive are the calls of the source.
Tests used:
Albumin (Bos taurus) = Albumin (Bos taurus) (UniProt P02769); assay: compounds binding labelled BSA control protein – biochemical, small-molecule microarray, Alexa647 label, 635/667 nm fluorescence, artefact control for SMM control protein annotation, profiling panel (AID 1118); conditions: BSA-A647 binding, fluorescence 635 nm, higher = more signal;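 also: score merges 667 nm emission intensity and signal-to-noise per printed compound spot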
Albumin (Bos taurus), sequence (P02769 whole entry, looked up): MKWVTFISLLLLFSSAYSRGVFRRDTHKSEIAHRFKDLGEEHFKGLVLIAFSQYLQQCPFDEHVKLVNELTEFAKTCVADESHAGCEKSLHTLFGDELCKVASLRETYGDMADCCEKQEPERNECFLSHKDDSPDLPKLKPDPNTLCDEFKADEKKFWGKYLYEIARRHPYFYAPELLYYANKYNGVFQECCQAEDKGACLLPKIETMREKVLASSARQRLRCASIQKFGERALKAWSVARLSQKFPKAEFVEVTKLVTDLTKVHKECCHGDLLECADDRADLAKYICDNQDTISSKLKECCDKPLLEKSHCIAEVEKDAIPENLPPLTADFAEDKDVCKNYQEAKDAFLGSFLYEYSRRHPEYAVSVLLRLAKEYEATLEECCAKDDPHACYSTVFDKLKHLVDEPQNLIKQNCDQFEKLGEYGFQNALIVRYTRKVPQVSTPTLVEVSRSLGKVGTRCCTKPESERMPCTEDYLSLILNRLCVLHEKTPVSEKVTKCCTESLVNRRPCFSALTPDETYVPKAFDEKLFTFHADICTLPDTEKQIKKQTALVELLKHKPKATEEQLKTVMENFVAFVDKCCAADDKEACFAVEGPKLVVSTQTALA

[1] = probe aXIP binding to arrayed compounds – biochemical, NeuroSMM set, 635/667 nm fluorescence, primary screen (AID 1119); conditions: small-molecule microarray, higher = more signal, called active from +8 up or from −8 down;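 also: probe is the protein aXip251-270 applied at 1 µg/mL to compound-printed slides; binding of probe to printed compounds measured as 667 nm fluorescence plus signal to noise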
[2] = probe aNOTCH3 binding on compound microarray – biochemical, small-molecule microarray, 635/667 nm fluorescence, primary screen (AID 1120); conditions: higher = more signal;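 also: probe is a biotin-tagged antibody raised against NOTCH3 rather than NOTCH3 protein; score merges spot fluorescence near 667 nm with spot signal to noise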
[3] = probe aNOTCH2 binding on compound microarray – biochemical, small-molecule microarray, 635/667 nm fluorescence, primary screen (AID 1121); conditions: higher = more signal;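 also: score merges feature fluorescence read at 667 nm with its signal to noise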
[4] = target: Carbonic anhydrase 2 (Homo sapiens) (UniProt P00918); assay: compounds binding carbonic anhydrase 2 – biochemical, small-molecule microarray, Alexa647-labelled CAII, profiling panel (AID 1122); conditions: CAII-A647 binding fluorescence, higher = more signal
[5] = COS7 lysate on small-molecule microarray, probe aHis, 635 nm (AID 1123); conditions: COS7 cell lysate, fluorescence, higher = more signal;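 also: z-score combines 667nm fluorescence intensity with signal-to-noise per printed compound spot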
[6] = probe aLAP1 signal on lysate-treated microarray – cell lysate, small-molecule microarray, COS7 lysate, primary screen (AID 1124); conditions: probe aLAP1, fluorescence, higher = more signal;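 also: lysate comes from COS7 cells expressing LAP1 and is applied at 0.3 µg/mL; score merges spot fluorescence near 667 nm with signal-to-noise over triplicate slides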
Sam68 (KHDRBS1) = assay: compounds binding KHDRBS1 protein – biochemical, small-molecule microarray, 635 nm fluorescence, primary screen (AID 1125); conditions: higher = more signal;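 also: score merges 667 nm channel intensity with signal to noise over triplicate slides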
[7] = tested on: Chordin-like protein 2 (CHRDL2); assay: compounds binding chordin-like 2 – biochemical, small-molecule microarray, 635 nm fluorescence, primary screen (AID 1126); conditions: fluorescence 635 nm, higher = more signal;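 also: printed compound slides probed with Chrdl2 protein at 4 µg/mL for 1 h at 4 C; score merges 667 nm emission intensity with signal to noise over three replicate slides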
[8] = target: Concanavalin-A (Canavalia ensiformis) (UniProt P02866); assay: compounds binding concanavalin A lectin – biochemical, small-molecule microarray, Alexa647 label, 635 nm, artefact control for SMM control protein annotation, primary screen (AID 1127); conditions: ConA-A647 binding fluorescence, higher = more signal;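 also: z combines 667 nm emission intensity with signal-to-noise across three replicate slides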
Concanavalin-A (Canavalia ensiformis), sequence (P02866 whole entry, looked up): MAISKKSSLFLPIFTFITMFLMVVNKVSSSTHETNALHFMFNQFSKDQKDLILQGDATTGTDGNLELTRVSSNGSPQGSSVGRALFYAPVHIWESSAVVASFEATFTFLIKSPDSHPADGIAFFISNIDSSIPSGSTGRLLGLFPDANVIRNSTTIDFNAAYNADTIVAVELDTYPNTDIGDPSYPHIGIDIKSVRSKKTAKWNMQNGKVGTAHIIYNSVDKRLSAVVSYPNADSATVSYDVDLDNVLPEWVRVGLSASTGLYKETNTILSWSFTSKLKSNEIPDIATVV

[9] = compounds binding Alexa647 anti-His antibody – biochemical, small-molecule microarray, 635 nm fluorescence, artefact control for SMM control protein annotation, primary screen (AID 1128); conditions: higher = more signal;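 also: score merges feature fluorescence with signal-to-noise for each printed compound spot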
[10] = tested on: Human papillomavirus type 1a E7 protein (residues 1-88); assay: HPV1a E7 small-molecule binders, primary screen, biochemical, small-molecule microarray, residues 1-88, 635 nm (AID 1129); conditions: small-molecule microarray binding, fluorescence 635 nm; higher = more signal
[11] = target: Focal adhesion kinase 1 (Homo sapiens) (UniProt Q05397); assay: PTK2 protein binding on printed compound slides – biochemical, small-molecule microarray, 635/667 nm fluorescence, BSA, DTT, primary screen (AID 1130); conditions: 635 nm fluorescence, higher = more signal;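 also: composite of spot emission at 667 nm and signal to noise over triplicate slides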
Focal adhesion kinase 1 (Homo sapiens), sequence (Q05397 whole entry, looked up): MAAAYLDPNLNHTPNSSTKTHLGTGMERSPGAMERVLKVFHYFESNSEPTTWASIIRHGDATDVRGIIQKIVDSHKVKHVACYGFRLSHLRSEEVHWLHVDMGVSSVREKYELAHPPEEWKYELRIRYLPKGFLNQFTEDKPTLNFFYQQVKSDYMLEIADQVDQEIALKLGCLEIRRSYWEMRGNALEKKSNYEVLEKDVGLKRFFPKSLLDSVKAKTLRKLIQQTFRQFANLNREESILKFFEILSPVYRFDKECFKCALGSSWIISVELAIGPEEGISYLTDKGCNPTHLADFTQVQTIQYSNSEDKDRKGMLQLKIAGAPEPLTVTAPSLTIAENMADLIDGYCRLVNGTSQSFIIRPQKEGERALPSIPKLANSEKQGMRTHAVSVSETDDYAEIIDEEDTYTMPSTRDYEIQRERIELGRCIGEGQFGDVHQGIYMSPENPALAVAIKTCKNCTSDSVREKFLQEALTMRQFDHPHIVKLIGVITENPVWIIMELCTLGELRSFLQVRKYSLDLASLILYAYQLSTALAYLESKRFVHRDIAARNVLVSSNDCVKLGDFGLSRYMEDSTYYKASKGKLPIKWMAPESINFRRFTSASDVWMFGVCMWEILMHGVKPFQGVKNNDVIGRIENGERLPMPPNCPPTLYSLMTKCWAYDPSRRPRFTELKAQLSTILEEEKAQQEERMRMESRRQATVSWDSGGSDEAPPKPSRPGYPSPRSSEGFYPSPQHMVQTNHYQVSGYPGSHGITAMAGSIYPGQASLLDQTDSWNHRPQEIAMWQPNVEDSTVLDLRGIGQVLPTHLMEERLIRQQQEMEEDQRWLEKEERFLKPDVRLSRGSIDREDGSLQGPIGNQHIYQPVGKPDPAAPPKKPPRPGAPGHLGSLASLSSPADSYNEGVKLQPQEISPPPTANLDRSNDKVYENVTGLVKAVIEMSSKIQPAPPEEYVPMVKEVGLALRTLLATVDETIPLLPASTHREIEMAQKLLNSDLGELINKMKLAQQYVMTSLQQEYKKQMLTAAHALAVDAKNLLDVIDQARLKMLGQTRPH

[12] = tested on: Fibrinogen (Alexa647-labelled); assay: Alexa647-fibrinogen binding to printed small molecules – biochemical, small-molecule microarray, 635/667 nm fluorescence, artefact control for SMM control-protein annotation, profiling panel (AID 1131); conditions: fibrinogen-A647 binding fluorescence, higher = more signal;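 also: z-score merges 667 nm fluorescence with per-spot signal-to-noise over triplicate slides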
[13] = target: Follistatin (Homo sapiens) (UniProt P19883); assay: FST protein binding to printed compounds – biochemical, small-molecule microarray, 635/667 nm fluorescence, primary screen (AID 1132); conditions: 635 nm fluorescence, higher = more signal
Follistatin (Homo sapiens), sequence (P19883 whole entry, looked up): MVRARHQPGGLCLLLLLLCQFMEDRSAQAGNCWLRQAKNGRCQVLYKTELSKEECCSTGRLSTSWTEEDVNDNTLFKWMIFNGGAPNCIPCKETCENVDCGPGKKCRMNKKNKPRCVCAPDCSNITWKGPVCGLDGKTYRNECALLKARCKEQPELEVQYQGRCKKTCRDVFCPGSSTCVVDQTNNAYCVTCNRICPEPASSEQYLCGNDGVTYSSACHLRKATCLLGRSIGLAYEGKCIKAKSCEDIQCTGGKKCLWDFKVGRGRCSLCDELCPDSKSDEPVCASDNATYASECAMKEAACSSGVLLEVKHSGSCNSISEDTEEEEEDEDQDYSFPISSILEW

[14] = target: Fibroblast growth factor 2 (Homo sapiens) (UniProt P09038); assay: basic fibroblast growth factor binding to printed compounds – biochemical, small-molecule microarray, 635/667 nm fluorescence, primary screen (AID 1133); conditions: FGF2, fluorescence 635/667, higher = more signal
Fibroblast growth factor 2 (Homo sapiens), sequence (P09038 whole entry, looked up): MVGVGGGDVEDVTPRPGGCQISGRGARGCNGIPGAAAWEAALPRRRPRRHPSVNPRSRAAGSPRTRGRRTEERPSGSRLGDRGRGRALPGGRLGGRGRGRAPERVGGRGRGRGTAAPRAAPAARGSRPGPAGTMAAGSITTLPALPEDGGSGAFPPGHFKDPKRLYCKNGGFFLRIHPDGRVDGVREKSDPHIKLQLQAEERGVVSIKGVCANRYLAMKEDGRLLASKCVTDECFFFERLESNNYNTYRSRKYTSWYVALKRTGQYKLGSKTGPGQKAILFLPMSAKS

[15] = JC-1 mitochondrial potential readout, lung cancer cells – cell-based, A549, JC-1 fluorescence, basal, 24 h, 100 nL, profiling panel (AID 1138); conditions: higher = more signal;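 also: A549 lung adenocarcinoma cells under basal conditions with no added stimulus; test concentration not given here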
Lefty1 = Lefty1 protein binding to printed compounds – biochemical, small-molecule microarray, 635/667 nm fluorescence, primary screen (AID 1139); conditions: fluorescence 635/667, higher = more signal
[16] = tested on: wheat germ agglutinin (Triticum aestivum), Alexa647-labelled; assay: Alexa647-WGA lectin binding to printed small molecules – biochemical, small-molecule microarray, 635/667 nm fluorescence, artefact control for SMM control-protein annotation, profiling panel (AID 1140); conditions: WGA-A647 binding, 635 nm fluorescence, higher = more signal;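 also: score merges 667 nm feature emission with signal to noise over triplicate slides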
[17] = target: Luciferin 4-monooxygenase (Photinus pyralis) (UniProt P08659); assay: inhibition of purified Photinus pyralis luciferase – biochemical, luminescence, purified enzyme, 2006 set, primary screen (AID 1141); conditions: purified firefly luciferase, SteadyGlo luminescence, 30 min; higher = more signal, called active from +8 up or from −8 down;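 also: cell-free assay with purified firefly luciferase at 100 ng per well in PBS; test concentration not given here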
Luciferin 4-monooxygenase (Photinus pyralis), sequence (P08659 whole entry, looked up): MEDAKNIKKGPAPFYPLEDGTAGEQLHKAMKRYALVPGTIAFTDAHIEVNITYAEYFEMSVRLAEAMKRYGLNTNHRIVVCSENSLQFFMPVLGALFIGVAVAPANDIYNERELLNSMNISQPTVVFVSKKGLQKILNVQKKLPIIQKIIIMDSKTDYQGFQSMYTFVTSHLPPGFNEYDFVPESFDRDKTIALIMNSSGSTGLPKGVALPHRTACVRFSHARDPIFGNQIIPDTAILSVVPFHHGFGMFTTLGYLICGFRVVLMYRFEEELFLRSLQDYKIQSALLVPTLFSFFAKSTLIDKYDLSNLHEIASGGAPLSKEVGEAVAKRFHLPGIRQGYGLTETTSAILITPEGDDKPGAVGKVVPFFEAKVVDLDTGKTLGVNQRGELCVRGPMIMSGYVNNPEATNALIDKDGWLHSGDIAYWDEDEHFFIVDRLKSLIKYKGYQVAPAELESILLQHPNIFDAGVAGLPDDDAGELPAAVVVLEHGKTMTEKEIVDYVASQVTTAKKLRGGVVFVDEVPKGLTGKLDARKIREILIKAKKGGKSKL

Structure (SMILES) | composite z-score (Albumin (Bos taurus)) | composite Z-score [1] | composite z-score [2] | composite z-score [3] | composite z-score [4] | composite z-score [5] | composite z-score [6] | composite z-score (Sam68 (KHDRBS1)) | composite z-score [7] | composite z-score [8] | composite z-score [9] | composite z-score [10] | composite z-score [11] | composite z-score [12] | composite z-score [13] | composite z-score [14] | z-score [15] | composite z-score (Lefty1) | composite z-score [16] | z-score [17]
[N-]=[N+]=NCc1ccccc1C[C@@]1(C(=O)N2CCCCC2)N=C(c2ccc(OCCCO)cc2)O[C@@H]1c1ccccc1N=[N+]=[N-] | 0.79 | 0.131 (inactive) | 0.0522 | -0.13 | 0.378 | 2.1 | -0.0562 | 1.09 | -0.186 | 1.08 | 1.4 | 1.14 | 0.759 | 0.769 | 0.249 | 0.157 | 1.25 | -0.162 | 0.885 | -6.07 (inactive)
COc1ccc([Si](C)(C)[C@@H]2[C@@H](CCO)O[C@]3(C(=O)N(Cc4cccc(N5C(=O)c6ccccc6Oc6ccccc65)c4)c4ccccc43)[C@H]2C)cc1 | 0.326 | -0.0368 (inactive) | -0.157 | -0.0712 | 0.411 | 1.07 | 0.594 | 0.554 | -0.245 | 0.276 | 0.106 | 0.502 | 0.121 | -0.0703 | -0.672 | -0.559 | -0.368 | 0.135 | 0.413 | -1.26 (inactive)
C=CCN1C(=O)[C@@]2(O[C@@H](CCO)[C@H]([Si](C)(C)c3ccc(OC)cc3)[C@H]2C)c2cc(N3C(=O)c4ccccc4Oc4ccccc43)ccc21 | 0.593 | 0.0553 (inactive) | -0.145 | -0.133 | 0.307 | 1.15 | 0.478 | 0.522 | -0.0806 | 0.854 | 0.939 | 0.551 | 0.17 | 0.485 | 0.144 | 0.675 | 0.00401 | 0.24 | 0.615 | -1.49 (inactive)
CC[C@H]1C2=C3C(CC[C@H]4C(OCc5ccc(F)cc5C(F)(F)F)OC[C@](C)([C@@H]34)N(C(=O)OC(C)(C)C)C2)C2COC(=O)OCC21 (stereo not given in full) | 0.911 | 0.572 (inactive) | 0.367 | 0.0755 | 0.578 | 2.62 | 0.494 | 1.32 | -1.64 | 0.994 | 0.0812 | 1.17 | 1.55 | 0.979 | 0.432 | -1.39 | 1.86 | -0.233 | 0.688 | -0.198 (inactive)
COc1cc2c(cc1O)C(C)N(Cc1cc3c(cc1Br)OCO3)CC2 (stereo not given) | -0.0769 | 2.1 (inactive) | -0.119 | -0.0924 | 0.887 | 0.578 | 0.349 | -0.309 | -0.55 | -0.251 | -0.408 | -1.4 | -0.618 | -1.01 | -0.381 | -0.437 | -0.472 | -0.46 | -0.55 | -0.499 (inactive)
Cc1ccc(C(C)CC(O)C2C=CC3C(=O)N(c4ccccc4)C(=O)C3N2Nc2ccc(C(C)C)cc2)o1 (stereo not given) | 0.935 | -0.263 (inactive) | 0.126 | 0.299 | 0.541 | 1.33 | 0.835 | 1.28 | -0.527 | 1.15 | 0.953 | 1.16 | 0.423 | 0.59 | 0.75 | -0.14 | -0.678 | -0.795 | 1.15 | -0.528 (inactive)
CC(C)(C)OC(=O)CC[C@]1(C(=O)O)N=C(c2ccc(OCCCO)cc2)O[C@H]1c1ccccc1 | 0.419 | -0.179 (inactive) | 0.318 | -0.203 | 0.808 | 0.787 | 0.448 | -0.612 | -0.556 | 0.206 | 0.548 | 0.611 | 0.0043 | 0.284 | 0.329 | -0.236 | -0.132 | 0.0766 | 0.247 | 0.476 (inactive)
COc1c(C)cc(-c2cc3c(c(-c4ccccc4)n2)[Si](C(C)C)(C(C)C)OC3)cc1C | 0.247 | 0.478 (inactive) | -0.116 | -0.21 | -0.185 | -0.591 | -0.154 | -0.5 | 0.652 | 0.134 | 0.188 | -0.892 | -0.353 | 0.363 | 0.134 | 0.514 | 0.439 | -0.135 | 0.245 | 0.411 (inactive)
C=CC[C@@]1(C(=O)N2CCCCC2)N=C(c2ccc(OCCCO)cc2)O[C@@H]1c1ccccc1 | 0.676 | -0.221 (inactive) | 0.284 | 0.195 | 0.57 | 2.39 | 1.07 | 1.29 | 0.453 | 0.357 | 2.8 | 1.2 | 1.58 | 0.935 | 0.939 | 0.0286 | 1.9 | -0.034 | 1.08 | -0.952 (inactive)
NCCCCCCNC(=O)[C@H]1C[C@H]2C(=O)N[C@@H](Cc3ccccc3)C(=O)N2[C@H]1c1ccc(O)cc1 | 0.855 | 0.126 (inactive) | -0.0048 | -0.176 | 0.778 | 0.734 | 0.205 | 1.03 | -0.14 | 1.2 | 2.04 | 0.692 | 0.937 | 0.999 | 1.32 | 0.619 | -0.267 | 0.795 | 1.1 | 0.166 (inactive)
CCOc1cc(C(O)C2C=CC3C(=O)N(C)C(=O)C3N2N2CCCCC2)ccc1O (stereo not given) | 0.534 | 0.293 (inactive) | 0.135 | -0.0106 | 0.709 | 0.733 | 0.14 | 0.0667 | 0.278 | 0.852 | 1 | -0.158 | 0.125 | 0.498 | 0.746 | 0.1 | -0.634 | 0.192 | 0.335 | -0.906 (inactive)

Source: PubChem BioAssay
